# Source: PubChem BioAssay (National Center for Advancing Translational Sciences (NCATS))
# TDP1 cell noCPT = qHTS for Inhibitors of human tyrosyl-DNA phosphodiesterase 1 (TDP1): qHTS in cells in absence of CPT | DT40 Tdp1-/- hTDP1 cells, no CPT, ATP luminescence, 48 h | Potency, µM (highest dose often 46.2 µM), inactives show top-dose activity change, negative = growth inhibition, usual class: inhibitors | actives 15% (n = 420,000) | AID 686978, 2013; note: potency is the fitted concentration of half-maximal effect; nearly all actives have a fitted effect of over 55% in size
#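 Growth kinetics read by CellTiter-Glo luminescence after ≥48 hr at 37 °C. Cells: DT40 Tdp1-/- stably carrying human TDP1, 400 per well, compound exposure in the absence of CPT (DMSO vehicle).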
# HT1080-NT tox = kills 2HG-producing HT-1080-NT fibrosarcoma cells; AID 686970; Potency, µM (highest dose often 46.1 µM), without a hit: at the highest dose activity, negative = less viability, usual class: cytotoxic; HT-1080-NT fibrosarcoma viability, CellTiter-Glo ATP luminescence, 48 h; actives 1.6% (n = 360,000);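 note: NT is the 2HG producing partner of a matched IDH1 knockdown line; potency is the fitted concentration of half-maximal effect; 0% = DMSO-treated cells and -100% = media-only wells without cells; nearly all actives have a fitted effect of over 55% in size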
#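 Toxicity toward the 2HG-producing NT line was scored as %Activity, normalised to DMSO and no-cell wells, from CellTiter-Glo luminescence after 48 hours' treatment.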
# 12-LOX inh = inhibitors of human 12S-lipoxygenase ALOX12; purified 12hLO, xylenol orange hydroperoxide absorbance; actives 1.1% (n = 580,000); Potency, µM (highest dose often 108 µM), for inactives: at the highest dose activity change, negative = inhibition, hits mostly inhibitors; note: potency is the fitted concentration of half-maximal effect
# Target sequence (P18054 whole entry, looked up): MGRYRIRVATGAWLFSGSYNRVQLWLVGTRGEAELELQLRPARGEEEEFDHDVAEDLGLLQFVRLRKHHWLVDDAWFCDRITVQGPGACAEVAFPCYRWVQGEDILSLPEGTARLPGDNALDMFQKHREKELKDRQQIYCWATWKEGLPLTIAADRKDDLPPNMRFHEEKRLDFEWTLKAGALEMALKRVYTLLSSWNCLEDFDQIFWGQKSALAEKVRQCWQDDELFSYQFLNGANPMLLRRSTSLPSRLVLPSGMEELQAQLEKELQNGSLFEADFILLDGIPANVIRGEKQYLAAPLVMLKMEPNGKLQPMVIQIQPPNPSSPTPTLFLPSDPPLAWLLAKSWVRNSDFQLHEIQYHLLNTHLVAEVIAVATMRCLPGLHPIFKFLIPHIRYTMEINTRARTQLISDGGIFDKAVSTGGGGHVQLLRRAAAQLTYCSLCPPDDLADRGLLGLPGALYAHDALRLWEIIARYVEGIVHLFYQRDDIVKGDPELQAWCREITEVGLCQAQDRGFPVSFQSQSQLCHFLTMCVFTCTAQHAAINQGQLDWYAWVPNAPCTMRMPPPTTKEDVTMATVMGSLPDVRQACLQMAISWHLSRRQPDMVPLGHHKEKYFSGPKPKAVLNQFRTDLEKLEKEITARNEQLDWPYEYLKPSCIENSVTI
#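 Hydroperoxide product was detected by ferrous iron/xylenol orange as the 573 to 405 nm absorbance ratio. Arachidonic acid at 40 uM (final) was turned over for 30 min at room temperature by 150 nM human 12hLO, pH 7.0 Hepes buffer, after 15 min compound preincubation.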
# IL1B secr inh = blocks inflammasome-driven IL-1 beta release; THP-1 LPS/ATP IL-1B secretion, AlphaLISA, 16 h; active compounds read low; activity change, % at 57.5 µM; actives 4.7% (n = 360,000); in the data active = activity change below about -50%; inconclusive = mostly about -30% to -49%
#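 THP-1 cells pretreated 1 hr with compounds (up to 57.5 uM final), then stimulated with LPS (250 ng/mL final) plus ATP (1.25 mM final); secreted IL-1B measured by AlphaLISA after 16 hr, decreased signal indicating inhibition.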
# HT1080 IDH1KD tx = kills HT-1080 cells with IDH1 knockdown | Potency, µM (titrated, usually from 46.1 µM), for the others: at the highest dose activity, negative = toxicity, most hits filed as cytotoxic | HT-1080 IDH1 knockdown viability, ATP luminescence, 48 h | actives 2% (n = 360,000);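 note: potency is the fitted concentration of half-maximal effect; 0% = DMSO wells and -100% = cell-free medium wells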
#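 After a 2 h attachment period, IDH1KD HT-1080 cells took pin-transferred compound for 48 h at 37 °C; ATP-based luminescence after 10 min room-temperature reagent incubation reported viability.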
# DT40 TDP1 CPT = DT40-hTDP1 cell growth loss with CPT | chicken DT40 Tdp1-/-;hTDP1 cells + 20 nM CPT, ATP luminescence, 48 h | Potency, µM (top dose mostly 46.2 µM), for the others: top-dose activity change, negative = growth inhibition, hits mostly inhibitors | actives 12% (n = 420,000); note: potency is the fitted concentration of half-maximal effect; nearly all actives have a fitted effect of over 55% in size
#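 Cell growth measured by CellTiter-Glo luminescence after a minimum 48 h, 37 C compound exposure with 20 nM CPT in Tdp1-knockout DT40 cells stably expressing hTDP1, seeded 400/well; qHTS titration format.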
# An asterisk follows results filed as active; i = inactive; ? = inconclusive; · = not tested or not shown; [ ] = dose if it differs, or a comment. The entries come from a sample that favours hits as a whole. Unless noted, calls come from the whole dose curve; as a rule, active = well fitted curve in the direction sought with a large enough effect; inconclusive = small, poorly fitted or top-dose-only effect, or another doubt; inactive = no such curve, though single readings can be large; an effect the other way counts as inactive or inconclusive. Unless noted, % is set by controls: 0 for no effect and ±100 for the full control effect.
SMILES,TDP1 cell noCPT,HT1080-NT tox,12-LOX inh,IL1B secr inh,HT1080 IDH1KD tx,DT40 TDP1 CPT
O=C1NC(C(=O)O)=CC(c2ccc(Br)cc2)N1 (centres undefined),·,·,-39%,·,·,·
Cc1ccc(NC(=O)CN(C)C(=O)c2cc(-c3cccs3)nn2-c2ccccc2)cc1,?,-4%,441%,-52*,-8%,?
CCOc1ccc(CC(=O)N2CCC(n3cc(-c4nc(C(C)C)no4)nn3)C2)cc1 (centres undefined),·,·,25%,·,·,·
COCc1nnc(NC(=O)c2ccc(S(=O)(=O)N(C)c3ccccc3)cc2)o1,?,-8%,5%,-2,-27%,16µM*
Cc1ccc(OCc2nc(CCN(C)C(=O)c3ccccc3C(F)(F)F)no2)cc1C,·,·,4%,·,·,·
CCCCc1ncc(-c2c(-c3ccccc3)ncn2CCC2CCCN2C)[nH]1 (centres undefined),·,·,102%,·,·,·
CC1(C)CC(NC(=S)NC2CCCCC2)CC(C)(C)N1,·,·,-62%,·,·,·
COc1ccc2[nH]c(S(=O)Cc3ncc(C)c(OC)c3C)nc2c1 (centres undefined),16µM*,-11%,?,4,-14%,?
CCOC(=O)/C=C/C(=O)Nc1ccccc1-c1ccccc1NC(=O)/C=C/C(=O)OCC,5.2µM*,?,-5%,-83*,23µM*,4.6µM*
O=C(Nc1ccc(Cl)cc1)Nc1ccc(N2CCOCC2)cc1,18µM*,-1%,0%,111,-9%,?
CCOc1ccc(N(CC)S(=O)(=O)N2CCCC(C(=O)Nc3ccc(OC)c(Cl)c3)C2)cc1 (centres undefined),23µM*,·,2%,·,·,16µM*
CCC/C(C(=O)NCCO)=C1/c2ccccc2C(=O)N1c1ccccc1,?,?,-7%,29,0%,1%
OC(C#CCN1CCCCC1)(c1ccccc1)c1ccccc1,?,-3%,3%,-5,-2%,?
COc1ccc(S(=O)(=O)N2CCOC23CCN(S(=O)(=O)c2ccc(F)cc2C)CC3)cc1,23µM*,-6%,-1%,-3,-17%,?
S=C(NCCCN1CCOCC1)NN=C1c2ccccc2-c2ccccc21,5.8µM*,-24%,45µM*,-14,?,5.8µM*
CC(=O)N/N=C/c1cc(Cl)ccc1OCCCOc1ccccc1C,·,·,1%,·,·,·
Clc1nssc1=Nc1ccc(Br)cc1,13µM*,16µM*,4µM*,-97*,?,10µM*
COc1cccc(C(=O)NC(=S)Nc2ccc(Cl)c(C(=O)O)c2)c1,-6%,0%,?,33,0%[9.24 µM],-3%
CCOC(=O)[C@]12CCCC=C1N(Cc1ccc(Cl)cc1Cl)C(=O)[C@H](CC(=O)NCC13CC4CC(CC(C4)C1)C3)C2,18µM*,-16%,-1%,-6,?,?
CCn1cc(CNC(=O)c2cc(-c3cc(OC)ccc3OC)nc3ccccc23)c(C)n1,23µM*,1%,-16%,5,4%,?
Cc1ccc(S(=O)(=O)N2CCc3c(C(=O)NCC(C)C)cccc32)cc1,·,·,5%,·,·,·
Cc1ccc(Cl)cc1N1CCN(C2CCCCC2NS(=O)(=O)c2ccccc2)CC1 (centres undefined),18µM*,-7%,·,21,3%,16µM*
Cc1ccc(O)c(NC(=O)CCS(=O)(=O)c2nc(-c3cccs3)cc(C(F)(F)F)n2)c1,5.8µM*,·,-1%,·,·,2.6µM*
Cn1cc(/C=C/C(=O)N2CCCC(C(F)(F)F)C2)c(=O)n(C)c1=O (centres undefined),·,·,-9%,·,·,·
CC(C)c1onc(C(=O)Nc2cccnc2Cl)c1[N+](=O)[O-],?,10%,0%,4,2%,23µM*
SMILES,TDP1 cell noCPT,HT1080-NT tox,12-LOX inh,IL1B secr inh,HT1080 IDH1KD tx,DT40 TDP1 CPT
COCCCNc1nc2c(c(=O)[nH]c(=O)n2C)n1CC(O)COc1ccccc1C (centres undefined),-26%,-5%,1%,9,-3%,-18%
COc1ccccc1-c1nnc(NC(=O)CCS(=O)(=O)c2ccccc2)o1,18µM*,?,-28%,-81*,-19%,23µM*
O=C(CCS(=O)(=O)c1nc(-c2cccs2)cc(C(F)(F)F)n1)Nc1cc(Br)ccc1O,1.2µM*,·,3%,·,·,0.65µM*
Cc1ccc(-n2c(C)nc3c(cnn3-c3ccc(C)c(C)c3)c2=O)cc1C,16µM*,13%,?,1,-2%,18µM*
CCOc1cccc(-c2nn3c(-c4cc(C)[nH]n4)nnc3s2)c1,?,7%,0%,-77*,-8%,?
Cc1cc(C)nc(/N=C(\N)Nc2cccc(OCc3ccccc3)c2)n1,12µM*,?,?,-68*,?,16µM*
Cc1cc2c(NCCc3ccccc3)ncnc2s1,1µM*,-23%,?,-70*,?,1.6µM*
CC(Sc1nnc(C2CC2)n1Cc1ccccc1)C(=O)Nc1ccnn1C(C)C (centres undefined),·,·,33%,·,·,·
COC(=O)c1ccc(C23CC4(C2)[C@H](CN(C)[C@@H]4c2ccccc2)C3c2ccc(C(F)(F)F)cc2)cc1 (some centres undefined),?,-3%,-39%,17,4%,?
COc1ccc2c(C)cc(SCC(=O)Nc3nsc(-c4ccccc4C)n3)nc2c1,15µM*,·,-7%,·,·,?
Cc1ccc(-c2nc(-c3ccccn3)no2)cc1[N+](=O)[O-],23µM*,-2%,0%,3,-1%,?
Cc1ccccc1COc1ccccc1C(=O)OCc1ccc(-c2ccccc2)cc1,·,·,-5%,·,·,·
CN(C(=O)COC(=O)c1ccccc1Cc1ccccc1)c1c(N)n(Cc2ccccc2)c(=O)[nH]c1=O,-15%,-6%,?,-11,-15%,-5%
O=S(=O)(NCCc1ccc(F)cc1)c1ccc2c(c1)CCCC2,·,·,3%,·,·,·
CC(C)OC(=O)CC(=O)CSc1nc2c(cc1C#N)CCC2,8.2µM*,1%,0%,14,-17%,?
NC(=S)N/N=C/c1c(Cl)cccc1Cl,·,·,4%,·,·,·
